{"source": "the supplement of paper PMC11732987", "about": "“Enantioselective OTUD7B fragment discovery through chemoproteomics screening and high-throughput optimisation” (Communications Chemistry, 2025)", "assay_in_all_cases": "log2 ratio of Biotin-Ahx-Ub-VS probe labelling (fragment/DMSO); higher = less target engagement (more negative = stronger competition), active = hit call of the paper (q ≤ 0.05, log2 ratio ≤ -1)", "details_in_all_cases": "compound concentration: 200 uM; treatment time: 3 h", "key": {"[1]": {"molecular_target": "T1, OTUD6B (UniProt Q8N6M0)", "T1 sequence (whole entry)": "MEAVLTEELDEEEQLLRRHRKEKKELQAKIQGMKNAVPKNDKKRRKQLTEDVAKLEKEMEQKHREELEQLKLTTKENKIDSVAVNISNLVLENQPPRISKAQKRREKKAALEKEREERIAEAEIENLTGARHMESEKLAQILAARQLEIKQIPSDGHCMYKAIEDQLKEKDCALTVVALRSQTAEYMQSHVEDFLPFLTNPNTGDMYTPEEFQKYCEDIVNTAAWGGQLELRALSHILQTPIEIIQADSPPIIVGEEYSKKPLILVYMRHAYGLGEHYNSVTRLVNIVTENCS", "method_in_brief": "(§1)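 Labelled DUBs from HEK293T lysate were NeutrAvidin-enriched, digested with LysC and trypsin, and run by diaPASEF LC-MS/MS. Before that, each 495 µg sample in Tris/CHAPS/IGEPAL buffer with protease inhibitors was treated in triplicate with fragment at 200 µM or vehicle for 3 h, then with Biotin-Ahx-Ub-VS at 0.5 µM final for 1 h. Values are average log2 ratios of fragment over vehicle by unpaired t-test, based on global-median-normalised Spectronaut label-free quantities from proteins with ≥2 unique peptides.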"}, "[2]": {"molecular_target": "T2, OTUD7B (UniProt Q6GQQ9)", "T2 sequence (whole entry)": "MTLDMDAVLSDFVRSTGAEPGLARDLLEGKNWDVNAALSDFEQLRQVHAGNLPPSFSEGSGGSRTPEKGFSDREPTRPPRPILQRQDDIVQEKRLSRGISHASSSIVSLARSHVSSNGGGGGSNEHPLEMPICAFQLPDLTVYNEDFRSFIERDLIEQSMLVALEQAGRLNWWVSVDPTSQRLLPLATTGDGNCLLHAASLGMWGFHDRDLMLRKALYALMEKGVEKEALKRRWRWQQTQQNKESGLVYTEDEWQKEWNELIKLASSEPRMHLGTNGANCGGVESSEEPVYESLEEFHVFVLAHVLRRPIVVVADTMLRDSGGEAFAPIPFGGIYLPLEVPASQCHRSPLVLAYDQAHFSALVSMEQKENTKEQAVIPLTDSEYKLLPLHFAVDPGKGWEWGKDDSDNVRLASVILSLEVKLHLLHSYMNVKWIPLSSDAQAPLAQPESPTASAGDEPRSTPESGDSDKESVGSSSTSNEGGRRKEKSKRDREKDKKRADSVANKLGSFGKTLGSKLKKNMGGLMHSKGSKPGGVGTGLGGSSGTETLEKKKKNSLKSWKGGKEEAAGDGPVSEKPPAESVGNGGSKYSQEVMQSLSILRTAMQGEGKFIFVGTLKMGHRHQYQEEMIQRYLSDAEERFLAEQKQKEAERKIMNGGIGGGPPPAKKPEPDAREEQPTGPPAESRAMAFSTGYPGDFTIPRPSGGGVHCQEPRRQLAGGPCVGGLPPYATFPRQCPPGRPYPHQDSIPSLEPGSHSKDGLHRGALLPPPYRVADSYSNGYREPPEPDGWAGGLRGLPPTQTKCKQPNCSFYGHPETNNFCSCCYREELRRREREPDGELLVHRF", "method_in_brief": "as §1"}, "[3]": {"molecular_target": "PRPF8 (UniProt Q6P2Q9)", "method_in_brief": "as §1"}, "[4]": {"molecular_target": "T3, PSMD7 (UniProt P51665)", "T3 sequence (whole entry)": "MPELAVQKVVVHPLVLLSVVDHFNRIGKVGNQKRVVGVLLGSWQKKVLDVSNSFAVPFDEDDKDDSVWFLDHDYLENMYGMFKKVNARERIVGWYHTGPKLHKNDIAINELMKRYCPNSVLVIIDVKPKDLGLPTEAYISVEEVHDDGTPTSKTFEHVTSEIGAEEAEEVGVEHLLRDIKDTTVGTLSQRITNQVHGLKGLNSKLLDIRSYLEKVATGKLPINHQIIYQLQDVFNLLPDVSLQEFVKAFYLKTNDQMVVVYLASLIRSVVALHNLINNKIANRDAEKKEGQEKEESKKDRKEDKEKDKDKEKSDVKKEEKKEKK", "method_in_brief": "as §1"}, "[5]": {"molecular_target": "UCHL1 (UniProt P09936)", "sequence (P09936 whole entry, looked up)": "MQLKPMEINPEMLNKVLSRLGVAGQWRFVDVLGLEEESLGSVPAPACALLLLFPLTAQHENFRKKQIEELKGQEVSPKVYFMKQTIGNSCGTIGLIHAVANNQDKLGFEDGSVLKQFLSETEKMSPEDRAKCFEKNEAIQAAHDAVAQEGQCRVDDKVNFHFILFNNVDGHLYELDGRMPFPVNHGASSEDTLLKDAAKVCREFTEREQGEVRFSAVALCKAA", "method_in_brief": "as §1"}, "[6]": {"molecular_target": "T4, UCHL3 (UniProt P15374)", "T4 sequence (whole entry)": "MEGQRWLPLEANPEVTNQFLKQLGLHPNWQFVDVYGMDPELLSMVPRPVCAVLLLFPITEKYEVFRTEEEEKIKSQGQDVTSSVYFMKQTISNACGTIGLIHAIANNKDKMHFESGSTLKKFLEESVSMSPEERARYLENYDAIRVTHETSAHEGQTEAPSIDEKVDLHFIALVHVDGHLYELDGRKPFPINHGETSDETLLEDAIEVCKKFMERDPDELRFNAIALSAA", "method_in_brief": "as §1"}, "[7]": {"molecular_target": "T5, UCHL5 (UniProt Q9Y5K5)", "T5 sequence (whole entry)": "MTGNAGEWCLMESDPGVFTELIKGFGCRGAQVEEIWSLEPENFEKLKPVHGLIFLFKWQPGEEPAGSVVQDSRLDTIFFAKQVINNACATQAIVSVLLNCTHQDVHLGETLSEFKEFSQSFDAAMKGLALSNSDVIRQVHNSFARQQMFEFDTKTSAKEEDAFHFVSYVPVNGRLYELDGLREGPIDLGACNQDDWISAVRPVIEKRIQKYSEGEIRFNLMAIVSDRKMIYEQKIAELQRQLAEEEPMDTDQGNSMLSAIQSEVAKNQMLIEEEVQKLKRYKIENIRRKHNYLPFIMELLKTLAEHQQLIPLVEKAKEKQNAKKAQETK", "method_in_brief": "as §1"}, "[8]": {"molecular_target": "USP10 (UniProt Q14694)", "sequence (Q14694 whole entry)": "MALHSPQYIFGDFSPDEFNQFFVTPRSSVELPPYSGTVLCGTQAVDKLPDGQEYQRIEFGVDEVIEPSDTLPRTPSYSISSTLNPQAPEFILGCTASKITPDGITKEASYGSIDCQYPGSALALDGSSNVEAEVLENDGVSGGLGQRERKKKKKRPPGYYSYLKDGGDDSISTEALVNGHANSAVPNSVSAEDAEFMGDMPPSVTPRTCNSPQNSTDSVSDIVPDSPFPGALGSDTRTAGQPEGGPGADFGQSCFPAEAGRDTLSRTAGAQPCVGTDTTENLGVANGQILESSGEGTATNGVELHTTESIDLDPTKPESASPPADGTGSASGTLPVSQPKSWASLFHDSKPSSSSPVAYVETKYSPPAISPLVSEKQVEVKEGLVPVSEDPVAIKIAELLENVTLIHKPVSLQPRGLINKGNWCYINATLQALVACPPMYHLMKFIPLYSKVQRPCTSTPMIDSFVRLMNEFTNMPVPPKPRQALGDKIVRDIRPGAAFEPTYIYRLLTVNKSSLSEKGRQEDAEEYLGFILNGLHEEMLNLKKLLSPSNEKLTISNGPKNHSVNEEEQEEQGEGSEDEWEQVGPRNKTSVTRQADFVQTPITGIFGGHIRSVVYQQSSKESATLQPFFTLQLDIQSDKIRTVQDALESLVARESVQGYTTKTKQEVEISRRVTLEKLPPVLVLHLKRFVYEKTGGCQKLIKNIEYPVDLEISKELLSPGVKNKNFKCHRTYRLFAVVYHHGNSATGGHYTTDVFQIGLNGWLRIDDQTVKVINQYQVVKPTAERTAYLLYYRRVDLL", "method_in_brief": "as §1"}, "[9]": {"molecular_target": "T6, USP15 (UniProt Q9Y4E8)", "T6 sequence (whole entry)": "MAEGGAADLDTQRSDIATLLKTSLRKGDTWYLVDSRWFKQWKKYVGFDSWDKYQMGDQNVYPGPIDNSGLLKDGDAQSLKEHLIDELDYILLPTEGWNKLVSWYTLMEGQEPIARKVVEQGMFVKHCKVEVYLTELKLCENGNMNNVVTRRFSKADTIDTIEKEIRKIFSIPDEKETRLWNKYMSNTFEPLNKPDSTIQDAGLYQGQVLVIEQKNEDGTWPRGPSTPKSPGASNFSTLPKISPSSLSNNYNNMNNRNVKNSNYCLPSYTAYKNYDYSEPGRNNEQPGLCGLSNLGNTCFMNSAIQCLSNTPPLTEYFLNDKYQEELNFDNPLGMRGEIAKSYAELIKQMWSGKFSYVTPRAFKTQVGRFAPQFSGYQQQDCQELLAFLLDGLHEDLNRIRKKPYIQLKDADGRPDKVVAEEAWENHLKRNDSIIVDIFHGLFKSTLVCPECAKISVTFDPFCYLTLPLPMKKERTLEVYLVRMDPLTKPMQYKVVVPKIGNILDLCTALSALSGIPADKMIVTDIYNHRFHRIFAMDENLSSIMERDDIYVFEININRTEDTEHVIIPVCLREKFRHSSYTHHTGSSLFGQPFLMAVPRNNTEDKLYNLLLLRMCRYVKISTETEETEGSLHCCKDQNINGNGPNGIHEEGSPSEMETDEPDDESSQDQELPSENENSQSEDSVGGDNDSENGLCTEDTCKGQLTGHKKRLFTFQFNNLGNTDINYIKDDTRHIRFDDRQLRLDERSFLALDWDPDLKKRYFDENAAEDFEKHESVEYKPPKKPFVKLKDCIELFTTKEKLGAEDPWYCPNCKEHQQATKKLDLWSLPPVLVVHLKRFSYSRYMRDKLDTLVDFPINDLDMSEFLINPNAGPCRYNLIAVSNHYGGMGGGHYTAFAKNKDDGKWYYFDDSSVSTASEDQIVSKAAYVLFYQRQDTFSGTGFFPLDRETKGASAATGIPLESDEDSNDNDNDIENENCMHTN", "method_in_brief": "as §1"}, "[10]": {"molecular_target": "USP16 (UniProt Q9Y5T5)", "sequence (Q9Y5T5 whole entry, looked up)": "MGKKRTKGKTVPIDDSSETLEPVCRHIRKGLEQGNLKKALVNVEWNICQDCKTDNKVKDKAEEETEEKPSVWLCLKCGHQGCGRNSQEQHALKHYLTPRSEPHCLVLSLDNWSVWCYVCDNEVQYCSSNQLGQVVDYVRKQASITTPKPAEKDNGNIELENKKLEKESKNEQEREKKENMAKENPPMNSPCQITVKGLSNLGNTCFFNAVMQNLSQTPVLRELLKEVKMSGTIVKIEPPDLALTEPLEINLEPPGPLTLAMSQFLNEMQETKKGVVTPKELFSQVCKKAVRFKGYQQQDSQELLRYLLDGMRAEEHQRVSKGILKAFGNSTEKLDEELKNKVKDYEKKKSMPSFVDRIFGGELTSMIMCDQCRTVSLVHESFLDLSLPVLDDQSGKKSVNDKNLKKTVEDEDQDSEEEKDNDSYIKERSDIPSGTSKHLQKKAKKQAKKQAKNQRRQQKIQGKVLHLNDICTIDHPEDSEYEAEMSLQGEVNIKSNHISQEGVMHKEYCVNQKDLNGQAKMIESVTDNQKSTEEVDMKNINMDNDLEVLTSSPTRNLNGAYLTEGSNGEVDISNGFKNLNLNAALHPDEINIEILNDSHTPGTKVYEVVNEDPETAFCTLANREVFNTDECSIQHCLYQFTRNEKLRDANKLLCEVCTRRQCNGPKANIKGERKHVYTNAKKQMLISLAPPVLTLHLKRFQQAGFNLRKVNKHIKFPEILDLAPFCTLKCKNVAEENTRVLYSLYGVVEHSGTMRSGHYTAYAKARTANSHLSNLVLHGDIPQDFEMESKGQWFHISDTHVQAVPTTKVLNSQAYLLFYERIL", "method_in_brief": "as §1"}}, "note": "Unmarked numbers belong to inactive results.", "data": [{"smiles": "O=C(CCl)Nc1ccc(Cl)c(F)c1", "values": [{"measurement": "log2 ratio of Biotin-Ahx-Ub-VS probe labelling", "setting": "[1]", "result": -0.448}, {"measurement": "log2 ratio of Biotin-Ahx-Ub-VS probe labelling", "setting": "[2]", "result": "-1.15 (active)"}, {"measurement": "log2 ratio of Biotin-Ahx-Ub-VS probe labelling", "setting": "[3]", "result": 0.0807}, {"measurement": "log2 ratio of Biotin-Ahx-Ub-VS probe labelling", "setting": "[4]", "result": -0.221}, {"measurement": "log2 ratio of Biotin-Ahx-Ub-VS probe labelling", "setting": "[5]", "result": "-1.36 (active)"}, {"measurement": "log2 ratio of Biotin-Ahx-Ub-VS probe labelling", "setting": "[6]", "result": -0.216}, {"measurement": "log2 ratio of Biotin-Ahx-Ub-VS probe labelling", "setting": "[7]", "result": -0.398}, {"measurement": "log2 ratio of Biotin-Ahx-Ub-VS probe labelling", "setting": "[8]", "result": -0.142}, {"measurement": "log2 ratio of Biotin-Ahx-Ub-VS probe labelling", "setting": "[9]", "result": -0.331}, {"measurement": "log2 ratio of Biotin-Ahx-Ub-VS probe labelling", "setting": "[10]", "result": 0.323}]}]}
